# Several values for one entry are separate records, joined by “and”; a condition that tells them apart may be missing. Equal entries are not always repeated. In all, about 410,000 compounds went through this assay and about 5,000 (1.2%) were called active. A call without a number means that no potency is given here. Another 13% or so got no clear call; they are omitted. The call rests on the fitted dose curve; in most records, active means well fitted inhibition curve with a large enough effect; inconclusive means small, poorly fitted or top-dose-only effect; inactive means no such curve, though single readings can be large or run the other way. This excerpt belongs to a sample that is enriched for actives.
# Assay: qHTS for Inhibitors of TGF-b; further: nearly all actives have a fitted effect of over 65% in size
# Details: HepG2 CAGA-GFP TGF-b/SMAD3 reporter, GFP fluorescence, 18 h, TGF-beta stimulated, 500 pg/mL final; series mostly up to 46.1 µM
# Procedure, shortened: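 TGF-beta reporter screen: HEPG2 CAGA-GFP, 1% FBS, 500 pg/mL TGF-beta final, 18 h; per-cell GFP summed per well; curves fitted and categorized by class.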
# Potency means the concentration at half of the fitted maximal effect.
row,SMILES,Potency
1,Cc1ccc(C)n1NC(=O)c1ccc([N+](=O)[O-])cc1,inactive
2,CCOc1c2ccc(C(=O)NCc3ccc4c(c3)OCO4)cc2nn1C,inactive
3,Cc1ccc(C(=O)Nc2c(C(=O)NC(C)(C)C)oc3ccccc23)cc1,inactive
4,CCC1(C)CC(=O)c2c(ccc3oc(C(=O)Nc4ccc(C(C)=O)cc4)c(C)c23)O1 (configuration not stated),inactive
5,CCC(C)N1C(=O)S/C(=C/c2ccc(Sc3nc4ccccc4[nH]3)o2)C1=O (configuration not stated),11.2 µM (active)
6,COc1ccc(CCNc2ncnc3onc(-c4ccc(Cl)cc4)c23)c(OC)c1,inactive
7,CCn1c(=O)c2cc(C(=O)Nc3cccc(C(C)=O)c3)sc2c2ccccc21,inactive
8,CN(c1ccccc1)S(=O)(=O)c1cc(C(=O)OCC(=O)N2CCN(C(=O)c3ccco3)CC2)ccc1Cl,10 µM (active)
9,COc1cccc(CN2CCC(C(=O)NC(c3ccc4c(c3)OCO4)c3ccccn3)CC2)c1 (configuration not stated),inactive
10,Cc1oc(C)c2c(=O)cc(-c3ccc4c(c3)OCO4)cc(OC(=O)c3ccc(Cl)cc3)c12,inactive
11,COc1ccc(NC(=O)Cn2c(=O)n(CCC(C)C)c(=O)c3cccnc32)cc1Cl,inactive
12,Cc1ccc(C)c(S(=O)(=O)N2CCN(C(=O)Nc3ccccc3)CC2)c1,inactive
13,CCN(c1ccc(Cl)cc1)S(=O)(=O)c1nnc(NC(=O)c2ccco2)s1,inactive
14,COc1ccc(/C=C/c2ccccn2)cc1OC,inactive
15,O=C1NC(Nc2nc3ccccc3s2)(C(F)(F)F)C(=O)N1C1CCCCC1 (configuration not stated),7.94 µM (active)
16,COc1ccc(N/C=C(\C2OC(=O)c3ccccc32)[N+](=O)[O-])cc1 (configuration not stated),inactive
17,COc1cc(Nc2nc3ccc(Cl)cc3n3cnnc23)cc(OC)c1OC,inactive
18,CN(CCC#N)c1ccc(C=O)cc1,inactive
19,COc1cc(C(=O)CCc2ccc3c(c2)OCO3)cc(OC)c1OC,inactive

row,SMILES,Potency
1,COc1ccc(CNC(=O)Cn2nnc(-c3ccccc3F)n2)cc1,inactive
2,Cc1csc(NC(=S)Nc2cccc(Cl)c2)n1,8.91 µM (active)
3,CSc1ccccc1NC(=O)CCS(=O)(=O)c1nc(-c2cccs2)cc(C(F)(F)F)n1,inactive
4,COc1ccc(C(=O)Nc2onc3c2CCCC3)cc1,inactive
5,Cc1nc(N=C(N)N)nc2c(C)cccc12,11.2 µM (active)
6,COCCNC(=O)CSc1c(C)cnc2c1c(=O)n(C)c(=O)n2C,inactive
7,COc1cc2nc(C#Cc3nc4cc(OC)c(OC)cc4[nH]3)[nH]c2cc1OC,inactive
8,Cc1ccc(-c2nc(=N)sn2Cc2ccccc2)cc1,inactive
9,CCOc1cccc2sc(N3CCN(C(=O)C4CC4)CC3)nc12,inactive
10,CCCNC(=O)c1ccc(Cn2c(SCC(N)=O)nc3ccccc3c2=O)cc1,inactive
11,CCOc1ccc(CC(=O)NC2CCN(Cc3ccccc3)CC2)cc1,inactive
12,O=C(NC1CC(=O)N(c2ccc(F)cc2)C1)c1cccs1 (configuration not stated),inactive
13,Cc1ccc(C(=O)Nc2ccc(OCc3cc(=O)n4c5c(sc4n3)CCCC5)cc2)cc1,inactive
14,Cc1nc2ccn(Cc3cccnc3)c(=O)c2cc1C(=O)N1CCN(c2ccccc2F)CC1,inactive
15,CC(=O)Nc1ccc(C=Cc2ccc([N+](=O)[O-])cc2)cc1,inactive
16,Cc1cc([N+](=O)[O-])ccc1NCc1cccc([N+](=O)[O-])c1,10 µM (active)
17,Cc1ccc2nc(CNC(=O)c3ccccc3)[nH]c2c1,inactive
18,Cc1ccccc1-c1n[nH]c(=S)n1/N=C/c1ccc(-c2ccccc2Br)o1,inactive
19,Cc1ccc(-c2noc(CSc3nnc(-c4ccncc4)n3-c3ccc(F)cc3)n2)cc1,inactive

row,SMILES,Potency
1,Oc1ccc(Cl)cc1C1C=C(c2ccc3c(c2)OCO3)NC(c2ccc(F)c(Br)c2)N1 (configuration not stated),10 µM (active)
2,CCOC(=O)c1cc2c(=O)n3ccccc3nc2n(CCCOC)c1=NC(=O)C(C)(C)Oc1ccc(Cl)cc1,inactive
3,Cc1cccc(-n2ncc(C(=O)N3CCc4ccccc4C3)c2C2CCN(C(=O)OC(C)(C)C)CC2)c1,inactive
4,CC(C)(C)c1ccc(C(=O)C[N+]2(C)CCCc3ccccc32)cc1 (configuration not stated),inactive
5,COc1ccc(-n2c(=O)c3ccccc3n(Cc3ccccc3Cl)c2=O)cc1,inactive
6,O=[N+]([O-])c1ccccc1S(=O)(=O)Nc1cccc2cccnc12,1.26 µM (active) and 6.31 µM (active)
7,COc1ccc(-c2onc(C)c2-c2ccc3c(c2)OCCO3)c(O)c1,15.8 µM (active)
8,COc1ccc(NC(=O)c2sc3nc[nH]c(=O)c3c2C)cc1,inactive
9,COc1ccc(-c2c(-c3ccc(OC)cc3O)nc(C)nc2C(F)(F)F)cc1,inactive
10,Cc1nnc(SC(C(=O)c2ccccc2)c2ccccc2)[nH]c1=O (configuration not stated),inactive
11,COc1ccc(CCNC(=O)c2cnc3sc(N4CCCCCC4)nn3c2=O)cc1OC,inactive
12,CC(=O)c1cccc(NC(=S)N2CCCC2)c1,inactive
13,CCCN(CCC)CCNC(=O)Cn1cnc2sc(C)c(S(=O)(=O)N3CCC(C)CC3)c2c1=O,inactive
14,CCN(CC)c1ccc(NC(=O)Cn2nc3c(cc2=O)CCCC3)c(C)c1,inactive
15,Cc1ccc(CN2CCC(CNC(=O)c3cnn(-c4ccccc4Cl)c3C3CCN(C(=O)OC(C)(C)C)CC3)CC2)cc1,15.8 µM (active)
16,CCOc1ccc(CCN2C(=S)N([C@@H](CC(C)C)CN3CCC[C@@H]3CN3C(=S)NC[C@@H]3Cc3ccc(O)cc3)C[C@@H]2Cc2ccc(O)cc2)cc1,11.2 µM (active)
17,C[C@H]1CN(c2ccc(Br)cc2)C(=O)[C@@H]1CC(=O)Nc1ccc(Br)cc1,inactive
18,CN(c1ccccc1)S(=O)(=O)c1cc(C(=O)N2CCN(c3ncccn3)CC2)ccc1Cl,inactive
19,Cc1ccc(Cl)cc1NC(=O)CSc1nccn1C,inactive

# Source: PubChem BioAssay AID588855 (National Center for Advancing Translational Sciences (NCATS), 2011)
